Screens (PubChem)
DT40 TDP1 no CPT: qHTS for Inhibitors of human tyrosyl-DNA phosphodiesterase 1 (TDP1): qHTS in cells in absence of CPT. DT40 Tdp1-/- hTDP1 cells, no CPT, ATP luminescence, 48 h. Potency, µM (highest dose often 46.2 µM), most hits filed as inhibitors. hit rate 15% among 420,000. AID 686978, 2013; further: nearly all actives have a fitted effect of over 55% in size
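Readout: luminescence from CellTiter-Glo after 30 min in the dark at RT. Cells: DT40 Tdp1-/- with stable hTDP1, 400/well. Exposure: compounds alone, ≥48 hr, 37 °C.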
HT1080NT lethal: kills 2HG-producing HT-1080-NT fibrosarcoma cells; AID 686970; hit rate 1.6% among 360,000; Potency, µM (top dose mostly 46.1 µM), hits mostly cytotoxic; HT-1080-NT fibrosarcoma viability, CellTiter-Glo ATP luminescence, 48 h;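 further: NT is the 2HG producing partner of a matched IDH1 knockdown line; nearly all actives have a fitted effect of over 55% in size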
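Luminescent CellTiter-Glo readout after 48 hours of compound exposure at 37 degrees C defined viability of HT-1080-NT cells. Activity was normalized to DMSO wells and cell-free media wells; concentration-response curves were fitted and assigned curve classes.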
TDP1 cell CPT: DT40-hTDP1 cell growth loss with CPT | chicken DT40 Tdp1-/-;hTDP1 cells + 20 nM CPT, ATP luminescence, 48 h | Potency, µM (highest dose often 46.2 µM), most hits filed as inhibitors | hit rate 12% among 420,000; further: nearly all actives have a fitted effect of over 55% in size
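Cell growth measured by CellTiter-Glo luminescence after a minimum 48 h, 37 C compound exposure with 20 nM CPT in Tdp1-knockout DT40 cells stably expressing hTDP1, seeded 400/well; qHTS titration format.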
HT1080 IDH1KD tx: kills HT-1080 cells with IDH1 knockdown; HT-1080 IDH1 knockdown viability, ATP luminescence, 48 h; AID 686971; hit rate 2% among 360,000; Potency, µM (highest dose often 46.1 µM), actives largely listed as cytotoxic
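CellTiter-Glo luminescence after 48 h compound exposure at 37 degrees C of IDH1-knockdown HT-1080 cells in 5% FBS RPMI. %Activity scaled between DMSO wells and cell-free media wells, with curves fitted and assigned curve classes.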
IL-1B inflam inh: inflammasome signaling inhibition, IL-1 beta readout | activity change, % at 57.5 µM | hit rate 4.7% among 360,000 | THP-1 LPS/ATP IL-1B secretion, AlphaLISA, 16 h; hits give low values; in the data active means activity change below about -50%; inconclusive means mostly about -30% to -49%
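Secreted IL-1B measured by AlphaLISA bead assay after 16 h compound exposure of THP-1 cells; compounds (final up to 57.5 uM) added 1 h before LPS (250 ng/mL) and ATP (1.25 mM) stimulation; lower signal means less secretion.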
ELG1 DNA repair: blocks ELG1-dependent DNA repair in HEK293T cells | HEK293T ELG1-luciferase reporter, luminescence, 16 h; DNA damage induced by 5-fluorouridine | Potency, µM (titrated, usually from 46.1 µM), actives largely listed as inhibitors | hit rate 2.3% among 330,000; further: nearly all actives have a fitted effect of over 55% in size
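Quantitative HTS, concentration-response format. 2,000 cells/well co-treated with 5-fluorouridine and compound, 16 hr in 5% CO2 at 37 °C; ONE-Glo luminescence read after 30 min.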
A number is an active result; n = inactive; u = inconclusive; x = not tested or not shown; [ ] = remark or other dose. Hits are enriched below; roughly 19% of the tested compounds scored in any of these assays. Unless noted, the call rests on the fitted dose curve; in most records, active means well fitted curve in the direction sought with a large enough effect; inconclusive means small, poorly fitted or top-dose-only effect, or another doubt; inactive means no such curve, though single readings can be large; an effect the other way counts as inactive or inconclusive.

SMILES | DT40 TDP1 no CPT | HT1080NT lethal | TDP1 cell CPT | HT1080 IDH1KD tx | IL-1B inflam inh | ELG1 DNA repair
COCC1CCN(Cc2cn(Cc3ccccc3)nc2-c2cc3ccccc3o2)CC1 | n | n | u | u | -61.5 | u
COc1ccc(C#Cc2ccc3c(c2)O[C@@H](CN(C)C(=O)Nc2cccc(OC)c2)[C@H](C)CN([C@@H](C)CO)S3(=O)=O)cc1 | 18µM | n | n | u | n | x
Cc1cc(O)cc(O)c1/C=N/NC(=O)c1ccc2c(c1)OCCO2 | 6.5µM | u | 5.8µM | 13µM | n | x
CCN(CC(=O)Nc1ccc(NC(C)=O)cc1)C(=O)c1cc2c(s1)CCCCC2 | n | n | n | n | n | u
CCc1nc2cc(C(=O)N(C)C3CCOC3)cc(NC(=O)c3ccccc3OC)c2n1C (centres undefined) | n | x | n[9.04 µM] | x | x | x
COc1cc(C(CCN2CCN(c3ccccc3)CC2)c2c(OC)cc(OC)c3c(C)cc(=O)oc23)cc(OC)c1OC (centres undefined) | 16.4µM | n | 16.4µM | n | n | u
CC(C)(C)OC(=O)NCCCCCO | n | n | n | n | n | n
COc1ccc(CCNC(=O)CCCCn2c(=O)c3ccccc3n(Cc3ccc(Cl)cc3)c2=O)cc1OC | u | x | 23µM | x | x | x
COc1ccc(Nc2ccc(N3C(=O)CC(C)C3=O)cc2[N+](=O)[O-])cc1OC (centres undefined) | n | n | n | n | n | n
CCCCOCCCNC(=O)C[C@@H]1C[C@@]2(C(=O)OC)CC(C)(C)CC=C2N(CCc2ccc(OC)c(OC)c2)C1=O | 15µM | n | u | n | x | x
CCCCC(CC)COS(=O)(=O)O (centres undefined) | n | x | n | x | x | x
CCn1c(=N)c(C(=O)NC2CCCC2)cc2c(=O)n3cc(C)ccc3nc21 | n | x | n | x | x | x
COCCNC(=O)C1(C)CCCN(C(=O)c2ccc(F)c(Cl)c2)C1 (centres undefined) | n | n | n | n | n | x
CCOc1ccc(N(CC(=O)NC2CC3CCC2C3)S(=O)(=O)c2ccc(C)cc2)cc1 (centres undefined) | u | n | 16µM | n | n | u
CN(C(=O)c1cccc(NC(=O)Cc2ccc(NC(=O)C3CCCN(C(=O)CCc4ccccc4)C3)cc2)c1)C1CCCC1 (centres undefined) | 16.4µM | n | u | n | n | x
O=C(NC1CCCCC1)C(CCc1ccccc1)N1CCOCC1 (centres undefined) | n | n | n | n | n | x
Cc1ccc(S(=O)(=O)Nc2ccccc2F)cc1C(=O)NNC(=O)c1ccccc1O | u | n | n | n | n | n
CCOc1ccccc1C(=O)N1CCN(c2cccc(Cl)c2)CC1 | 0.16µM | 0.25µM | 0.037µM | 0.11µM | n | n
CN1CCN(c2nc(-c3ccccc3C(F)(F)F)nc3ccccc23)CC1 | n | x | n | x | x | x
O=C(C1=C[C@@H](c2coc3ccccc3c2=O)C[C@@H](OCc2ccc(CO)cc2)O1)N1CCOCC1 | n | n | n | n | n | n
Cc1sc(=NC(=O)c2ccco2)n(C)c1-c1ccc(F)cc1 | 16µM | n | u | n | u | u
COc1ccc([C@H]2N[C@]3(CCCN(Cc4ccccc4)C3=O)[C@H]3C(=O)N(Cc4ccccc4)C(=O)[C@@H]23)cc1 | u | n | n | n | n | x
Cc1sc(NC(=O)CN(C(=O)c2ccccc2F)C2CCCC2)c(C(N)=O)c1C | 16µM | n | u | n | n | 16µM
CCOc1ccccc1NC(=S)N1CCN(c2cccc(OC)c2)CC1 | u | n | 20.6µM | n | n | u
COc1ccccc1NC(=S)NCCc1ccccc1 | 20.6µM | n | n | n | n | n
SMILES | DT40 TDP1 no CPT | HT1080NT lethal | TDP1 cell CPT | HT1080 IDH1KD tx | IL-1B inflam inh | ELG1 DNA repair
COc1ccc(S(=O)(=O)N2CCN(C(=O)C3COc4ccccc4O3)CC2)cc1 (centres undefined) | u | n[9.24 µM] | u | n | n | n
O=C1CC(c2nc(-c3cccc(Cl)c3)no2)CN1c1ccc2c(c1)OCCO2 (centres undefined) | n | x | n | x | x | x
CS(=O)(=O)c1ccccc1-c1nnc(NC(=O)C2=COCCO2)o1 | n | n | n | n | n | n
Cc1oc(-c2ccccc2Cl)nc1CSCC(=O)O | n | n | n | n | n | n
CCOC(=O)C1CCCN(C(=O)c2ccccc2NS(=O)(=O)c2ccc(F)cc2)C1 (centres undefined) | n | n | n | n | n | u
Cc1ccc(NC(=O)C2CCCN2S(=O)(=O)c2ccc3nc(-c4ccccc4)[nH]c3c2)cc1F (centres undefined) | 10µM | x | 18µM | x | x | x
Cc1cccc(-c2nc3c(c(=O)c4ccccc4n3C)c(=O)n2-c2ccccc2)c1 | n | n | n | n | n | n
CC1=NN(C(=O)Cc2ccccc2)C(O)(c2ccccc2)C1 (centres undefined) | 4.1µM | n | 2.9µM | n | n | n
Oc1c(C(c2ccccc2)N2CCCCC2)ccc2ccccc12 (centres undefined) | u | n | 18µM | n | n | x
CCO[C@H]1OC(C(=O)N2CCCCCCC2)=C[C@@H](C2CCCCC2)[C@@H]1CCCO | 13µM | n | 26µM | n | n | n
CC(=O)Nc1ccc(NC(=O)c2cccc(S(=O)(=O)N3CCCCCC3)c2)cc1 | u | n | u | u | n | n
